# Measurements: PubChem BioAssay AID1117282 (The Scripps Research Institute Molecular Screening Center, 2014)
# The list shows a part of the results. A number with no mark means an inactive call. Calls of active or inactive are those of the source.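 Rule for the calls: active = mean inhibition across replicates above a set limit taken from the earlier primary screen (cut at about 11% in these data); inactive = the rest.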
# Biological target: RNA-editing ligase 1, mitochondrial (Trypanosoma brucei brucei) (UniProt P86926)
# Sequence (P86926 whole entry, looked up): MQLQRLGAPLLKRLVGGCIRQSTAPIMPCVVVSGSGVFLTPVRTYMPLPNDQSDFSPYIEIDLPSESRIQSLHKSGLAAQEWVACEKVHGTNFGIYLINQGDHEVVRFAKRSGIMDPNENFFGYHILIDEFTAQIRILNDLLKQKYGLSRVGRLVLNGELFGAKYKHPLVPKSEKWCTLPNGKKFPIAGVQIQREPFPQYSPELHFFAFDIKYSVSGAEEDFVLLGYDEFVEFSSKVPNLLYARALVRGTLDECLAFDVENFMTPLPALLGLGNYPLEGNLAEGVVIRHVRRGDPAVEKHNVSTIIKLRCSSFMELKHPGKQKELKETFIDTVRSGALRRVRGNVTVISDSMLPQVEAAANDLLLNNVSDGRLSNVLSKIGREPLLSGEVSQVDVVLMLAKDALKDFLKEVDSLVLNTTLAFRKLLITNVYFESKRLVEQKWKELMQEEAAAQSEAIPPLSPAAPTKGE
# Experiment: T. brucei editing ligase REL1 blockade – biochemical, FRET fluorescence, triplicate, confirmation (AID 1117282);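 note: 0% = REL1 with substrate and DMSO and 100% = REL1 plus control inhibitor NSC42067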
# Details: TbREL1 RNA ligation, at 9.66 µM, hits give high values
row,Structure (SMILES),inhibition
1,O=C(NCc1ccccc1)[C@@H]1CSC2c3ccccc3C(=O)N21 (some centres undefined),3.84%
2,CC1(C)CC(N2CCN(C(c3ccccc3)c3ccccc3)CC2)=CC(=[N+]2CCCCC2)C1,16.7% (active)
3,COc1cc(/C=C/C(=O)n2cnc3ccccc32)cc(OC)c1OC,2.66%
4,Nc1ccc2nc3c(=O)[nH]c(=S)[nH]c3nc2c1,14.2% (active)
5,COCc1c(N)c(C)nc(Cl)c1C#N,7.44%
6,Cc1nnsc1C(=O)Nc1cccc(Cl)c1C,2.09%
7,COc1ccc(C(C(=O)Nc2c(C)cccc2C)N2CCN(c3ccc(C)cc3)CC2)cc1 (centres undefined),-1.79%
8,C=CCn1c(=S)[nH]c2scc(-c3ccco3)c2c1=O,13.8% (active)
9,CC[C@@H](C)[C@@H]1CN([C@@H](C)CN2CCC[C@H]2CN2C(N)=NC[C@H]2C(C)C)C(=N)N1CCc1ccc(Cl)c(Cl)c1,13.3% (active)
10,O=C(Nc1nc(-c2ccco2)c(-c2ccco2)s1)c1ccco1,6.13%
11,O=C(Nc1cccc(F)c1)NC1CCCCCCC1,4.12%
12,CN1CCN(/N=C2/C(=O)Nc3ccc([N+](=O)[O-])cc32)CC1,3.63%
13,CC(C)Cn1c(N)c(C(=O)NCc2cccs2)c2nc3ccccc3nc21,6.35%
14,COC(=O)C1=C(C)N(Cc2cccc(C(F)(F)F)c2)C(=NCc2cccc(C(F)(F)F)c2)NC1c1ccccc1C(F)(F)F (centres undefined),19.9% (active)
15,COC(=O)C1=C(C)N(Cc2cccc(C(F)(F)F)c2)C(=NCc2ccccc2)NC1c1ccccc1C(F)(F)F (centres undefined),21.2% (active)
16,CCCCCn1c(=O)[nH]c2cc(C(=O)NCCCN3CCCCC3C)ccc2c1=O (centres undefined),7.94%
17,COc1c(O)cc2oc(-c3ccc(O)c(O)c3)cc(=O)c2c1O,12.7% (active)
18,CNc1nc(Nc2ccc(C)c(Cl)c2)nc(N)c1[N+](=O)[O-],9.65%
19,COc1cc(NC(=O)CCS(=O)(=O)c2ccc3c(c2)oc(=O)n3C)cc(OC)c1,2.33%
